Results from PubChem BioAssay (NCATS).
Inconclusive results are not listed. Unmarked numbers belong to inactive results. The source made the active and inactive calls. The call rests on the fitted dose curve; in most records, active means well fitted cell-killing curve with a large enough effect; inconclusive means small, poorly fitted or top-dose-only effect; inactive means flat fitted curve, though single readings scatter.
Potency means the concentration at half of the fitted maximal effect.

Experiment: Cellular viability qHTS for adrenocortical cancer (ACC) cell line SW-13 (AID 1963989); further: nearly all actives have a fitted effect of over 65% in size;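 on activity (max response): cells grown in serum-free medium with ITS supplement; on the % scale 0 is the no-effect control and ±100 the full control effect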
Details: SW-13 ACC cells viability, CellTiter-Glo, 48 h; activity (max response): hits give low values
Procedure, shortened: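 IC50 and maximal-response values come from four-parameter logistic fits of titration data. SW-13 cells in serum-free medium received compounds (up to 46 uM final) for 48 h before CellTiter-Glo luminescence.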
For C[C@]12CC[C@H]3[C@@H](CCC4=CC(=O)CC[C@@H]43)[C@@H]1CC[C@@H]2OC(=O)CCc1ccccc1, the activity (max response) was -0.27%.
Work on Clc1ccc(C(c2ccc(Cl)cc2)C(Cl)(Cl)Cl)cc1 yielded an activity (max response) of 4.08%.
C[C@]12CC[C@H]3[C@@H](CC[C@@]45O[C@H]4C(O)=C(C#N)C[C@]35C)[C@H]1CC[C@H]2O gave an activity (max response) of -2%.
With CS(=O)(=O)c1ccc(C(=O)C2C(=O)CCCC2=O)c([N+](=O)[O-])c1 the activity (max response) was -0.0273%.
COc1ccc2[nH]cc(CCN(C(C)C)C(C)C)c2c1 gave an activity (max response) of -8.69%.
Work on Nc1ccc([As](=O)(O)O)cc1 yielded an activity (max response) of 13.3%.
In the case of CC1=C(C(=O)O)N2C(=O)[C@@H](N)[C@H]2SC1, the activity (max response) was 6.68%.
Compound CC(CC(C#N)(c1ccccc1)c1ccccc1)N(C)C (stereo not drawn) has an activity (max response) of -32%.
CC(=O)[C@H]1CC[C@H]2[C@@H]3CC[C@H]4C[C@H](O)CC[C@]4(C)[C@H]3C(=O)C[C@]12C showed an activity (max response) of 0.908%.
For CCC(=O)O[C@H]1CC[C@H]2[C@@H]3CCC4=CC(=O)CC[C@]4(C)[C@H]3CC[C@]12C, the activity (max response) was -15%.
Work on CCN(CCO)CCn1c(Cc2ccccc2)nc2c1c(=O)n(C)c(=O)n2C yielded an activity (max response) of 7.74%.
Compound CC1COC2(c3ccccc3Cl)c3cc(Cl)ccc3NC(=O)CN12 (stereo not drawn) has an activity (max response) of -14.7%.
CCC(COC(=O)c1cc(OC)c(OC)c(OC)c1)(c1ccccc1)N(C)C (stereo not drawn) showed an activity (max response) of -2.65%.
Compound Cc1sc2c(c1C)C(c1ccc(Cl)cc1)=NC(CC(N)=O)c1nnc(C)n1-2 (stereo not drawn) has an activity (max response) of -21.6%.
For C[C@]12CC[C@H]3[C@@H](CCC4=CC(=O)CC[C@@H]43)[C@@H]1CC[C@@H]2O, the activity (max response) was 5.27%.
Compound Oc1ccc([C@H]2CNCc3c2ccc(O)c3O)cc1O has an activity (max response) of -10.4%.
Compound CNC(C)Cc1ccc2c(c1)OCO2 (stereo not drawn) has an activity (max response) of -2%.
In the case of NC(=O)CN1CCCC1=O, the activity (max response) was 11.9%.
Compound O=[N+]([O-])c1cc([N+](=O)[O-])c2ccccc2c1 has an activity (max response) of -5.95%.
Work on COc1cc(C)[nH]c(=O)c1CNC(=O)c1c(C)n([C@H](C)C2CCN(CC(F)(F)F)CC2)c2ccccc12 yielded an activity (max response) of 8.69%.
CNC(=O)Oc1cccc2ccccc12 gave an activity (max response) of -8.24%.
In the case of ClCCCN1CCN(c2cccc(Cl)c2)CC1, the activity (max response) was -6.01%.
With O=C(N[C@H]1N=C(c2ccccc2F)c2cccc3c2N(CC3)C1=O)c1cc2ccccc2[nH]1 the activity (max response) was 11.2%.
Compound S=C(SSC(=S)N1CCCCC1)N1CCCCC1 has an activity (max response) of -0.757%.
For CN(C)CCc1c[nH]c2ccccc12, the activity (max response) was -12.4%.
Compound CCOP(=O)(NC(C)C)Oc1ccc(SC)c(C)c1 (stereo not drawn) has an activity (max response) of -12.8%.
In the case of COc1cc([C@@H]2c3cc4c(cc3[C@@H](O)C3COC(=O)C32)OCO4)cc(OC)c1O (stereo partly drawn), the Potency was 0.316 µM (active).
In the case of CCCN(CCC)C(=O)Cc1c(-c2ccc(Cl)cc2)nc2ccc(Cl)cn12, the activity (max response) was -9.21%.
O=C(CBr)Nc1ccc(Cl)cc1C(=O)c1ccccc1F gave an activity (max response) of -3.92%.
Compound CN(C)CCc1c[nH]c2cccc(O)c12 has an activity (max response) of 3.4%.
Compound O=S(=O)(O)C(F)(F)C(F)(F)C(F)(F)C(F)(F)F has an activity (max response) of 12.3%.
Compound NCCc1ccc(O)cc1 has an activity (max response) of 4.68%.
In the case of CCN(CC)Cc1nccn1-c1ccc([N+](=O)[O-])cc1C(=O)c1ccccc1Cl, the activity (max response) was -3.26%.
C[C@H]1[C@H](O)[C@@H](C)/C=C/C=C/CC/C=C/C=C/C=C/C=C/[C@H](O[C@@H]2O[C@H](C)[C@@H](O)[C@H](N)[C@@H]2O)C[C@@H]2O[C@](O)(C[C@@H](O)[C@H](O)CC[C@@H](O)C[C@@H](O)C[C@@H](O)CC(=O)O[C@H]1C)C[C@H](O)[C@H]2C(=O)O gave an activity (max response) of -20.1%.
COC(=O)c1cncn1C(C)c1ccccc1 (stereo not drawn) gave an activity (max response) of -8.99%.
CN1CCc2cc(Cl)c(O)cc2[C@H]2c3ccccc3CC[C@@H]21 gave an activity (max response) of -19.8%.
In the case of CC(Cc1ccccc1)NCCn1cnc2c1c(=O)n(C)c(=O)n2C (stereo not drawn), the activity (max response) was -22.4%.
Compound CC(C)c1c(CN(C)C(C)Cc2ccccc2)n(C)n(-c2ccccc2)c1=O (stereo not drawn) has an activity (max response) of 5.24%.
Work on CC1(C)CC/C(=C/c2ccc(Cl)cc2)C1(O)Cn1cncn1 (stereo not drawn) yielded an activity (max response) of 3.72%.

Experiment: Cellular viability qHTS for adrenocortical cancer (ACC) cell line NCI-H295R (AID 1963990); further: nearly all actives have a fitted effect of over 60% in size;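 on activity change, negative = viability loss: 0% = DMSO only wells and -100% = full killing with cytotoxic reference compound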
Details: CellTiter-Glo ATP luminescence, 48 h; series mostly up to 46.1 µM; activity change, negative = viability loss: at the top concentration
Procedure, shortened: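 Adrenocortical carcinoma cells, suspended at 300 000 cells/mL in serum-free DMEM plus ITS, rested overnight before pin transfer of compound. After two days' incubation, ATP-dependent luminescence was recorded and curve-fitted.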
With CS(=O)(=O)c1ccc(C(=O)C2C(=O)CCCC2=O)c([N+](=O)[O-])c1 the “activity change, negative = viability loss” value was 8.11% [at 92.7 µM].
In the case of COc1ccc2[nH]cc(CCN(C(C)C)C(C)C)c2c1, the “activity change, negative = viability loss” value was -21.2% [at 92.7 µM].
In the case of CC(=O)[C@H]1CC[C@H]2[C@@H]3CC[C@H]4C[C@H](O)CC[C@]4(C)[C@H]3C(=O)C[C@]12C, the “activity change, negative = viability loss” value was 7.11%.
In the case of CCN(CCO)CCn1c(Cc2ccccc2)nc2c1c(=O)n(C)c(=O)n2C, the “activity change, negative = viability loss” value was -0.2%.
In the case of CC1COC2(c3ccccc3Cl)c3cc(Cl)ccc3NC(=O)CN12 (stereo not drawn), the Potency was 23.1 µM (active).
With O=[N+]([O-])c1cc([N+](=O)[O-])c2ccccc2c1 the “activity change, negative = viability loss” value was 5.2% [at 92.7 µM].
With COc1cc(C)[nH]c(=O)c1CNC(=O)c1c(C)n([C@H](C)C2CCN(CC(F)(F)F)CC2)c2ccccc12 the “activity change, negative = viability loss” value was -28.7%.
In the case of CNC(=O)Oc1cccc2ccccc12, the “activity change, negative = viability loss” value was -1.43%.
For CN(C)CCc1c[nH]c2ccccc12, the “activity change, negative = viability loss” value was -21.7% [at 178 µM].
With CCCN(CCC)C(=O)Cc1c(-c2ccc(Cl)cc2)nc2ccc(Cl)cn12 the “activity change, negative = viability loss” value was 0.0125%.
With CN(C)CCc1c[nH]c2cccc(O)c12 the “activity change, negative = viability loss” value was -18.9% [at 92.7 µM].
For NCCc1ccc(O)cc1, the “activity change, negative = viability loss” value was -4.16%.
In the case of C[C@H]1[C@H](O)[C@@H](C)/C=C/C=C/CC/C=C/C=C/C=C/C=C/[C@H](O[C@@H]2O[C@H](C)[C@@H](O)[C@H](N)[C@@H]2O)C[C@@H]2O[C@](O)(C[C@@H](O)[C@H](O)CC[C@@H](O)C[C@@H](O)C[C@@H](O)CC(=O)O[C@H]1C)C[C@H](O)[C@H]2C(=O)O, the “activity change, negative = viability loss” value was -1.12%.
With COC(=O)c1cncn1C(C)c1ccccc1 (stereo not drawn) the “activity change, negative = viability loss” value was -10.2%.
